ELG1 DNA repair: ELG1-dependent DNA repair inhibition; HEK293T ELG1-luciferase reporter, luminescence, 16 h; DNA damage induced by 5-fluorouridine; Potency, µM (doses to about 46.1 µM), for the others: at the top dose activity change, negative = inhibition, usual class: inhibitors; 330,000 tested, 2.3% active; AID 504467; further: on the % scale 0 is the no-effect control and ±100 the full control effect; nearly all actives have a fitted effect of over 55% in size
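Quantitative HTS, concentration-response format. 2,000 cells/well co-treated with 5-fluorouridine and compound, 16 hr in 5% CO2 at 37 °C; ONE-Glo luminescence read after 30 min.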
MCF10A rerep: DNA re-replication induction in MCF 10a cells; Potency, µM (top dose mostly 46.1 µM), for the others: at the highest dose activity, positive = re-replication, hits mostly activators; 350,000 tested, 2.9% active; MCF 10A DNA re-replication, Hoechst nuclear intensity, 48 h; AID 624296; further: % of control where 0% means no effect; nearly all actives have a fitted effect of over 50% in size
SW480 rereplic: inducers of DNA re-replication in SW480 colon cancer cells; AID 624297; SW480 DNA re-replication, Hoechst DNA content imaging, 48 h; 340,000 tested, 1.8% active; Potency, µM (top dose mostly 46.1 µM), for inactives: top-dose re-replication activation, actives largely listed as activators; further: % of control where 0% means no effect; nearly all actives have a fitted effect of over 55% in size
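Image-based DNA-content assay: after two days of treatment, nuclei were labelled with the DNA dye Hoechst and imaged, and hits were compounds raising the count of nuclei showing high fluorescence intensity.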
VP16 counter: inhibits Gal4-VP16 luciferase reporter, ROR gamma counter-screen | Drosophila S2 Gal4-VP16 UAS-luciferase, luminescence, 20 h | Potency, µM (top dose mostly 53.6 µM), without a hit: at the highest dose activity, negative = inhibition, usual class: inhibitors | 310,000 tested, 3.5% active | AID 2546;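 further: Gal4-VP16 expression switched on by copper sulfate through the metallothionein promoter; on the % scale 0 is the no-effect control and ±100 the full control effect; nearly all actives have a fitted effect of over 50% in size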
RORgamma inh: inhibitors of mouse ROR gamma transcriptional activity; P51450; Drosophila S2 Gal4-RORgamma UAS-luciferase reporter, 20 h; Potency, µM (top dose mostly 53.6 µM), without a hit: at the top dose activity change, negative = inhibition, most hits filed as inhibitors; 310,000 tested, 5.4% active; further: on the % scale 0 is the no-effect control and ±100 the full control effect; nearly all actives have a fitted effect of over 60% in size
Target sequence (P51450 whole entry, looked up, the tested form may be a part): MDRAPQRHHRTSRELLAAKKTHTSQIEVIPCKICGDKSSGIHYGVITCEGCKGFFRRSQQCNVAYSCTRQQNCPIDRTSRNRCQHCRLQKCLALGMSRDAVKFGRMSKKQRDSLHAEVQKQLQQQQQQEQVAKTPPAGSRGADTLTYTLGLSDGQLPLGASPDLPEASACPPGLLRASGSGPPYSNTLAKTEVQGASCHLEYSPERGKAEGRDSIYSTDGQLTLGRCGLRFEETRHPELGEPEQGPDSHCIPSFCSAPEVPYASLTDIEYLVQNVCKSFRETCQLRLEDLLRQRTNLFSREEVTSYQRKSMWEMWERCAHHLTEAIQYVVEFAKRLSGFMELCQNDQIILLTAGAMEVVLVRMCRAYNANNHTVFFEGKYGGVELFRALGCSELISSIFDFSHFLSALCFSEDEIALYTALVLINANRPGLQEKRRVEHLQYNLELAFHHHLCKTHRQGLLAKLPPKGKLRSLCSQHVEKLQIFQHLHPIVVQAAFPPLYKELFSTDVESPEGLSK
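Drosophila Schneider cells stably carrying a metallothionein-driven Gal4 DBD–ROR gamma fusion and a UAS-Photinus luciferase reporter were exposed to compound for 1 hr, then induced with copper sulfate (700 uM final) for 20 hr at ambient temperature before luminescence reading.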
An asterisk follows results filed as active; ? = inconclusive; · = not tested or not shown; ! = not active in a repeat; [ ] = another dose, or the depositor's remark. In the library only some 10% were active in any assay of this set; here they are far more common. The call rests on the fitted dose curve; in most records, active means well fitted curve in the direction sought with a large enough effect; inconclusive means small, poorly fitted or top-dose-only effect, or another doubt; inactive means no such curve, though single readings can be large; an effect the other way counts as inactive or inconclusive. Potency means the concentration at half of the fitted maximal effect.

SMILES	ELG1 DNA repair	MCF10A rerep	SW480 rereplic	VP16 counter	RORgamma inh
Cc1ccc(CC2CC(=O)N(c3ccc(C)cc3)C2=O)cc1 (centres undefined)	-6%	12%	-9%	0%	34%
CCOC(=O)C(=Cc1ccc(-n2cncn2)cc1)C(=O)OCC	18µM*	4.6µM*	16µM*	-93%	?
CCN(CC)c1ccc(C(=C2C=CC(=[N+](CC)CC)C=C2)c2ccc(S(=O)(=O)O)cc2S(=O)(=O)[O-])cc1	·	-4%	-4%	·	·
Cc1ccc2c(c1)[C@H]1[C@H](CO2)[C@H](c2ccccc2)[C@]2(C)C(=O)Nc3cc(F)ccc3C(=O)N12	?	5.8µM*	?	·	·
O=C(CSc1nnc(-c2cccnc2)s1)Nc1ccnc2ccccc12	12µM*	1%	-9%	?	-10%
Cc1cc(C)nc(N/N=C/c2ccc(Cl)cc2)n1	0%	?	3%	-11%	10%
CC(C)C(=O)NC(c1ccc([N+](=O)[O-])cc1)c1c(O)ccc2ccccc12 (centres undefined)	?	?	15%	13µM*	?
CCOc1cc(C(=O)OCC(=O)N(C)c2ccccc2)cc(OCC)c1OCC	?	-3%	1%	7%	16%
O=C(NCCc1ccc(C(F)(F)F)cc1)C1CCC(=O)N(C2CC2)C1 (centres undefined)	-2%	5%	-15%	29%	0%
CC(/C=C/c1ccc(N(C)C)cc1)=N/N=C1/NC(=O)CC(C(=O)Nc2ccc(Cl)cc2)S1 (centres undefined)	?	6.5µM*	21µM*	8.9µM*	2.5µM*
CC(C)NC(=S)NC(=O)/C=C/c1ccc(F)cc1	-5%	?	-1%	7.1µM*	1.8µM*
CN(C)S(=O)(=O)N1CCC(Oc2cccc(C(=O)NCCC3=CCCCC3)c2)CC1	13µM*	3%	3%	-4%	?
O=C(CNC(=O)OCc1ccccc1)NC1CCCCCC1	-3%	0%	9%	-3%	37%
CCOC(=O)c1c(C)noc1-c1ccc(Br)o1	7%	?	-40%	-10%	0%
O=C(N/N=C/c1c(Cl)cccc1Cl)c1cccc(F)c1	?	-9%	4%	?	?
COc1cc2ccc(=O)oc2cc1O	7%	?	15µM*	-20%	11%
COc1ccc(-c2nnc3n(CCc4ccccc4)c(=O)c4ccccc4n23)c(OC)c1	8.2µM*	21µM*	17%	5%	?
O=C(O)C(CCCCNS(=O)(=O)c1ccc(F)cc1)NS(=O)(=O)c1ccc(F)cc1 (centres undefined)	-10%	-3%	-20%	-9%	3%
COC(=O)c1ccc(N2CCCCC2)c(NC(=O)c2ccco2)c1	23µM*	?	0%	-5%	-20%
OCc1ccccc1O	·	0%	-6%	-6%	-1%
Cc1ccc2cccc(NS(=O)(=O)c3ccccc3)c2n1	-6%	3.3µM*	?	1%	26%
Cc1ccc(C(=O)NNC2=Nc3cccc4cccc2c34)cc1	-4%	6%	-4%	1.4µM*	0.89µM*
COC(=O)c1cccc(-n2nnnc2SCC(=O)Nc2nc3c(s2)CCCC3)c1	-30%	-1%	-2%	2%	-42%
O=CN/N=C/c1c(O)ccc2ccccc12	21µM*	1%	18%	2.8µM*	0.79µM*
COc1ccc(/C=C2\CN(Cc3ccccc3)C/C(=C\c3ccc(OC)c(O)c3)C2=O)cc1O	?	?	3.7µM*	?	16µM*
SMILES	ELG1 DNA repair	MCF10A rerep	SW480 rereplic	VP16 counter	RORgamma inh
Cc1cc(C(=O)COC(=O)c2ccc(CO)cc2)c(C)n1CC1COc2ccccc2O1 (centres undefined)	?	1%	0%	?	31%
COC(=O)CC(NC(=S)NC(=O)c1ccccc1)c1ccc(Br)cc1 (centres undefined)	9%	2%	-23%	?	13µM*
Cc1ccc(S(=O)(=O)N(C)c2ccccc2C(=O)Nc2c(F)cccc2F)cc1	-5%	0%	-1%	0%	25%
CCN=C1S/C(=C/c2ccc(-c3ccc(F)cc3)o2)C(=O)N1CC	-2%	8.2µM*	?	-9%	-23%
CC(C)(C)OC(=O)N1CCC(C(=O)N[C@@H](Cc2ccccc2)C(=O)O)(c2ccccc2)CC1	-8%	?	0.46µM*!	-8%	-7%
Cc1ccc(NC(=O)ON=C2CCCC2)cc1	?	5%	-11%	?	-29%
Cc1ccc(S(=O)(=O)Nc2ccc3cn[nH]c3c2)c(C)c1	0%	16%	16µM*	·	·
COc1ccc(N2CCN(C3CCCN(Cc4ccc(F)cc4Cl)C3)CC2)cc1 (centres undefined)	-18%	?	?	-1%	1%
O=C(CC(=O)NCc1ccc(Cl)cc1)NCc1ccccc1	17%	-1%	0%	5%	14%
O=C(Oc1ccnc2cc(Cl)ccc12)N1CCCCCC1	?	-5%	-1%	13µM*	4%
CC(=O)Nc1ccc(S(=O)(=O)N2CCN(S(=O)(=O)c3ccccc3)CC2)cc1	3%	1%	28%	-9%	27%
Cc1ccccc1Nc1c(-c2cccnc2)nc2ccccn12	-1%	0%	?	1%	-3%
COc1ccc(/C(C)=N/Nc2nncc3ccccc23)cc1	?	-8%	-6%	-11%	?
COc1ccccc1CNC(=O)COC(=O)c1ccccc1-c1ccccc1	?	0%	0%	·	·
O=[N+]([O-])c1c(NCCO)cc(N2CCN(Cc3ccc4c(c3)OCO4)CC2)c2nonc12	21µM*	12%	-4%	?	-101%
Cn1cccc1C(=O)N1CCC[C@@]2(CCN(C(=O)Nc3cccc(F)c3)C2)C1	·	·	·	-4%	1%
CC1CCCC(NC(=O)COC(=O)[C@@H](NC(=O)c2ccc(F)cc2)C(C)C)C1C (some centres undefined)	-5%	4%	-1%	·	·
O=C(CSc1nc2ccccc2[nH]1)NCc1ccco1	?	?	6%	0%	9%
